Source: PubChem BioAssay (several laboratories)
An excerpt weighted towards active compounds, which were near 7.2% of everything screened.
A1 inh: inhibitors of the anti-apoptotic protein A1, read as caspase activation. MEF A1-2A-BIM cells, Caspase-Glo 3/7 luminescence, 3 h; percent of clofoctol response, vehicle zero. caspase activation, % (no concentration beside the values). actives 0.066% (n = 330,000);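 active = over half of replicate activation scores above 10%, or exactly half above 10 with the replicate mean above 10; inconclusive = replicate mean below 10 yet half the replicates above 10; inactive = over half of replicates below 10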
Efflux pump mplx: antifungal efflux pump inhibition, Nile Red retention | S. cerevisiae Candida pump triplex | inhibition, % at 10 µM | actives 0.44% (n = 330,000) | AID 485275;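 active = plate passing quality check with inhibition over a set limit, or well fluorescence over plate mean plus 4 SD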;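 note: Nile Red retained in pooled yeast measured as flow cytometry median fluorescence; higher means more Nile Red kept so more efflux inhibition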
Mot1-301 SUMO: blocks SUMOylation pathway, rescuing yeast Mot1-301 growth; S. cerevisiae Mot1-301 growth rescue, ATP luminescence, 38.5C; percent above DMSO median, 100 means doubled; growth rescue, % at 18.8 µM; actives 1% (n = 320,000);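 active = every valid replicate shows activation above 250% relative to neutral control wells; inactive = the rest, any valid replicate at or below 250%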
VLA-4 inh: inhibition in a human VLA-4 binding assay; inhibition, % (about 7 µM as worked out from the volumes in the protocol); VLA-4 expressing cells, ligand binding flow cytometry; actives 0.2% (n = 330,000); P13612; in the data active = inhibition above about 50%
ALR H2O2 inh: inhibitors of human sulfhydryl oxidase ALR; P55789; purified ALR, DTT oxidation, H2O2 HRP-luminol luminescence; inhibition, % (concentration not given with the values); actives 3.8% (n = 290,000); AID 485317;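 active = mean replicate inhibition above about 79%, with every replicate also reaching it, limit read from the data; inconclusive = only one of the two criteria met; inactive = mean below limit and not every replicate reaching it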
AHR activator: human AHR activation | AHR-responsive luciferase reporter cells, luminescence | activation, % at 5 µM | actives 2.5% (n = 320,000); in the data active = activation above about 47%
Yeast Mot1 SUMO: yeast SUMO pathway inhibition in dose response; shares compounds with Mot1-301 SUMO; S. cerevisiae Mot1-301 galactose growth, ATP luminescence, 24 h; -100 = growth of slx-deleted rescue strain; growth activity, percent, % at 42 µM; 2,300 tested, under 10 active; AID 493004;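 active = Signal drops as the depositor expects, and the fitted half-maximal dose is no more than ten times the top valid tested dose; inconclusive = Poor fit, or a flat curve whose signal drops by 30% to 70%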;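 note: more negative values mean stronger growth rescue toward the control strain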
Large screens that a line does not name were inactive (follow-up assays come after a bar, where shown).

COc1ccc(-c2nc3c(c(SCC(=O)N4CCOCC4)n2)Cc2c(CO)cnc(C)c2O3)cc1	Mot1-301 SUMO 380.1 (no result: ALR H2O2 inh) | Yeast Mot1 SUMO inactive
NC(=O)c1nsc(C(=O)N(Cc2ccc(F)cc2)C(C(=O)NC2CCCC2)c2ccco2)c1N (stereo not given)	Mot1-301 SUMO 875.8 | Yeast Mot1 SUMO inactive
COC(C(=O)Nc1ccnn1C1CCN(Cc2cnn(C)c2)CC1)c1ccccc1 (stereo not given)	Mot1-301 SUMO 497.3 | Yeast Mot1 SUMO inactive
CCC(C(=O)NCc1cccs1)n1nc(C)n2c(cc3occc32)c1=O (stereo not given)	none
CC1CCN(C(=O)CCS(=O)(=O)c2cc3c(cc2Cl)NC(=O)CO3)CC1	A1 inh inconclusive
CC(c1ccccn1)N(CCN(C)C)C(=S)Nc1cccc(F)c1 (stereo not given)	Mot1-301 SUMO 436 | Yeast Mot1 SUMO inactive
O=C(NC1CCc2ccccc21)c1cc(COc2ccc(F)cc2F)on1 (stereo not given)	Mot1-301 SUMO 396.1 | Yeast Mot1 SUMO inactive
Cc1ccnc(NC(=O)c2cc3cc(F)ccc3s2)c1	none
CC(CNC(=O)Cn1ccc2cc(S(=O)(=O)N3CCCC3)ccc21)c1ccccc1 (stereo not given)	none
CCCCn1c(N)c(N(CCOC)C(=O)c2ccc(Cl)c(S(=O)(=O)N3CCCCC3)c2)c(=O)[nH]c1=O	Mot1-301 SUMO 697.6 | Yeast Mot1 SUMO inactive
CC(C)(C)c1ccc(CN(Cc2ccccc2)C(c2ccccn2)c2nnnn2C(C)(C)C)cc1 (stereo not given)	Mot1-301 SUMO 505.1 | Yeast Mot1 SUMO inactive
CN(C)CCCN(Cc1ccccc1)C(=S)Nc1ccc(F)c(Cl)c1	Mot1-301 SUMO 608.0 | Yeast Mot1 SUMO inactive
Cc1ccc(S(=O)(=O)NN2C(=O)c3ccccc3NC2c2ccccc2F)cc1 (stereo not given)	Mot1-301 SUMO 429 | Yeast Mot1 SUMO inactive
COc1ccc(/C=N/NC(=O)c2cc[n+]([O-])cc2)cc1	none (no result: ALR H2O2 inh)
Cc1ccc(Oc2ccccc2NC(=O)C2=COCCO2)cc1	Mot1-301 SUMO 415.6 (no result: ALR H2O2 inh) | Yeast Mot1 SUMO inactive
Cc1ccc(C)c(NC(=S)NC(=O)c2cncc(Br)c2)c1	Mot1-301 SUMO 571.4 | Yeast Mot1 SUMO inactive
COC(=O)c1ccc(-n2c(C)cc(C(=O)CSc3cccc[n+]3[O-])c2C)cc1	none
COc1cc(NC(=S)N2CCN(C(=O)C3CCCO3)CC2)c(OC)cc1Cl (stereo not given)	Mot1-301 SUMO 370.0 | Yeast Mot1 SUMO inactive
CCC(=O)N/N=C/c1ccc(-c2ccc([N+](=O)[O-])cc2)o1	none
O=C(c1ccccc1F)N1CCN=C1SCc1cccnc1	Mot1-301 SUMO 569.3, ALR H2O2 inh 99.8 | Yeast Mot1 SUMO inactive
N#CC1(c2ccc(NC(=O)c3ccccc3)cc2)CCCC1	none
CCC(C(=O)Nc1cccnc1)c1ccccc1 (stereo not given)	Mot1-301 SUMO 422.4 | Yeast Mot1 SUMO inactive
CCCCNc1cnn(-c2ccccc2)c(=O)c1Cl	none (no result: ALR H2O2 inh)
COc1ccc(CN2CC[C@@H](N3CCOCC3)[C@H](O)C2)cc1F	none (no result: ALR H2O2 inh)
N/C(Cn1cncn1)=N\NC(=O)c1ccc(Cl)cc1Cl	Mot1-301 SUMO 778.1 | Yeast Mot1 SUMO inactive
O=C(COc1ccc(S(=O)(=O)N2CCOCC2)cc1Cl)NCC1CCCO1 (stereo not given)	none
CCN(CC(=O)Nc1ccccc1C(F)(F)F)C(=O)c1cccc(S(=O)(=O)N2CCN(C)CC2)c1	none
CC(=O)Nc1ccc(S(=O)(=O)N2CCN=C2SCc2cccc(C)c2)cc1	none
COc1c2ccoc2nc2c(OC)c(OC[C@@H](O)C(C)(C)O)ccc12	Mot1-301 SUMO 724 | Yeast Mot1 SUMO inactive
CCOC(=O)N1CCN(S(=O)(=O)c2ccc(C)c(C)c2)CC1	Mot1-301 SUMO 388.4 | Yeast Mot1 SUMO inactive
O=c1cc(-c2ccccc2)nc(N2CCN(Cc3ccccc3)CC2)[nH]1	Mot1-301 SUMO 478.5 | Yeast Mot1 SUMO inactive
CCC(=O)O[C@]1(C(=O)SCF)[C@H](C)C[C@H]2[C@@H]3C[C@H](F)C4=CC(=O)C=C[C@]4(C)[C@@]3(F)[C@@H](O)C[C@@]21C	none
COc1ccccc1N1C(=O)c2ccccc2NC1C(OC)OC (stereo not given)	Mot1-301 SUMO active | Yeast Mot1 SUMO inactive
CCNc1c(NCC)c(=O)c1=O	none
COc1ccccc1C(=O)OCC(=O)NC(=O)NCc1ccccc1	Mot1-301 SUMO 890.8 | Yeast Mot1 SUMO inactive
Cc1ccnc(NC(=O)CC(c2ccccc2)c2ccccc2)n1	Mot1-301 SUMO 432.0 | Yeast Mot1 SUMO inactive
O=c1[nH]cnc2cc(Cl)ccc12	Mot1-301 SUMO active | Yeast Mot1 SUMO inactive
Cc1sc(NC(=O)CSc2nnc(C(C)C)n2C)c(C#N)c1C	none
O=C(NCCc1ccccc1)C1CCCN(c2nc3ccccc3s2)C1 (stereo not given)	none
COc1ccc(S(=O)(=O)N2CCN(C(=O)CCc3c[nH]c4ccccc34)CC2)cc1	none
CN(C(=O)COc1cc(=O)n(C)c2ccccc12)c1ccc(Cl)cc1	Mot1-301 SUMO 447.2 (no result: ALR H2O2 inh) | Yeast Mot1 SUMO inactive
Cn1c(C(=O)NCC2CCCO2)cc2c(=O)[nH]c3ccccc3c21 (stereo not given)	none (no result: ALR H2O2 inh)
Cc1ccc(NC(=O)CC2CS(=O)(=O)CC2CC(=O)Nc2ccc(C)c(C)c2)cc1C (stereo not given)	Mot1-301 SUMO 439.6 | Yeast Mot1 SUMO inactive
Cc1ccc(S(=O)(=O)C(C)C(=O)c2ccc3c(c2)OCCO3)cc1 (stereo not given)	none
Cc1ccc(S(=O)(=O)N[C@@H](CO)C(=O)N[C@@H](Cc2ccc(O)cc2)C(=O)O)cc1	none
Cc1ccc(O)c(-n2nc3ccccc3n2)c1	none
CCc1cc2c(=O)c(-c3nc4ccccc4n3C)c(C)oc2c(CN2CCOCC2)c1O	Mot1-301 SUMO 519.9 | Yeast Mot1 SUMO inactive
CC1CCC(C(C)C)C(OC(=O)COC(=O)c2cccn2C)C1 (stereo not given)	Mot1-301 SUMO 377 | Yeast Mot1 SUMO inactive
Clc1cccc(/C=N/Nc2ncnc3ccccc23)c1	none
CNS(=O)(=O)c1cccc(C(=O)OCC(=O)Nc2ccc(OC)cc2[N+](=O)[O-])c1	Mot1-301 SUMO 810 | Yeast Mot1 SUMO inactive
Cc1cc(C)n(-c2ncccc2[N+](=O)[O-])n1	none
Fc1cccc(Nc2ncnc3sccc23)c1	Mot1-301 SUMO 655 | Yeast Mot1 SUMO inactive
Cc1cc(NC(=O)CC2CCCC2)ccc1Br	Mot1-301 SUMO 386.0 | Yeast Mot1 SUMO inactive
Cc1cccc(OCC(=O)Nc2cccc(O)c2)c1	none
OC1CN=C2CCCc3c2n(c2ccc(Cl)cc32)C1 (stereo not given)	Mot1-301 SUMO 367.9 | Yeast Mot1 SUMO inactive
